The record followed here is PubChem BioAssay AID652175 (National Center for Advancing Translational Sciences (NCATS), 2013).

SMILES strings stand for the structures. Several values for one entry are separate records, joined by “and”; a condition that tells them apart may be missing. Identical values can stand only once. Inconclusive results are not listed. Where a call stands in place of a potency, no number is given. Activity calls are given as the source filed them. Calls follow the shape of the dose curve; as a rule, active = well fitted inhibition curve with a large enough effect; inconclusive = small, poorly fitted or top-dose-only effect; inactive = no such curve, though single readings can be large or run the other way.

The assay can be described thus: qHTS Assay for Lipid Storage Modulators: S3 Assay against Probe and Analogs. The conditions noted are these: Drosophila S3 cells, BODIPY lipid droplet fluorescence, 18-24 h, oleic acid added to induce droplets; series mostly up to 46.1 µM. An outline of the steps: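 Lipid droplet accumulation by BODIPY 493/503 intensity over Cell Tracker Red cell signal, on an Acumen laser cytometer, in embryonic Drosophila S3 cells. Oleic acid added with compounds; 18-24 h, 25 °C. Triacsin C, 20 uM, defines 100% inhibition.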
In general terms: Quantitative high-throughput screening tests each substance at several concentrations.

For the compound `O=C(NCCc1ccc(O)c(O)c1)c1cc2sccc2n1Cc1ccccc1`, the Potency result is “inactive”.
Next, `CCOC(=O)C1CCN(C(=O)C(C)(C)NC(=O)Nc2ccc3ccccc3c2)CC1`: 4690 nM (active); `Cc1cc(SCc2sc(-c3ccc(C(F)(F)F)cc3)nc2C)ccc1OCC(=O)O`: “inactive”.
As for `CCOC(=O)C1CCN(C(=O)C(C)(C)NC(=O)Nc2ccc(C#N)cc2)CC1`, the entry is “inactive”; as for `CCOC(=O)C1CCN(C(=O)C(C)(C)NC(=O)Nc2ccc(Cl)cc2Cl)CC1`, 1480 nM (active).
Next, `O=C(NC1CCCc2c1cnn2-c1ccc(F)cc1F)c1ccc(C(=O)c2ccccc2)cc1` (centres undefined): “inactive”; `CCOc1ccc(CCNC(=O)C2(c3ccccc3)CC2)cc1OCC`: “inactive”; `CCOC(=O)C1CCN(C(=O)CNC(=O)Nc2ccccc2Cl)CC1`: “inactive”.
For the compound `CC(C)(NC(=O)Nc1ccccc1Cl)C(=O)N1CCC(C(=O)O)CC1`, the Potency result is “inactive”.
As for `CCOC(=O)C1CCN(C(=O)C(C)(C)NC(=O)Nc2ccc(CN3CCOCC3)cc2)CC1`, the entry is “inactive”.
As for `CCOc1cc(CCNC(=O)c2cc3sccc3n2Cc2ccccc2)cc(F)c1OCC`, the Potency was 33.2 nM (active).
Next, `CCOc1ccc(CCNC(=O)c2cc3sccc3n2Cc2ccccn2)cc1OCC`: 29.6 nM (active); `O=C(O)CCc1ccc(NCc2cccc(Oc3ccccc3)c2)cc1`: “inactive”.
Next, `CCOc1ccc(CCNC(=O)c2cc3sccc3n2CCN2CCN(C)CC2)cc1OCC`: 332 nM (active); `CC1=C(C(=O)NC2CCCc3c2cnn3-c2ccc(F)cc2F)OCCO1` (centres undefined): 59 nM (active).
Next, `CCn1c(C(=O)NCCc2ccc(OC)cc2)cc2sccc21`: “inactive”.
With `O=C(NC1CCCc2c1cnn2-c1ccc(F)cc1F)c1ccccn1` (centres undefined), the Potency is 23.5 nM (active) and 4.7 nM (active).
As for `O=C(NC1CCCc2c1cnn2-c1ccc(F)cc1F)c1cccs1` (centres undefined), the figure is 14.8 nM (active); as for `CCOC(=O)C1CCN(C(=O)C(C)(C)NC(=O)Nc2ccc(N)cc2)CC1`, “inactive”; as for `O=C(Cc1ccccc1)NC1CCCc2c1cnn2-c1ccc(F)cc1F` (centres undefined), “inactive”.
As for `CCOc1ccc(CCNC(=O)c2csc(Br)n2)cc1OCC`, the entry is “inactive”.
Next, `CCOc1ccc(CCNC(=O)c2cc3sccc3n2Cc2ccc(Cl)c(F)c2)cc1OCC`: 5.9 nM (active).
Consider `Cc1cccc(-c2ccc3ncnc(NCc4cccc(F)c4)c3c2)c1`, for which the Potency result is “inactive”.
As for `O=C(NC1CCCc2c1cnn2-c1ccc(F)cc1F)C1CC1` (centres undefined), the Potency result is “inactive”.
As for `COc1nc(-c2ccc3c(c2)OCO3)n(-c2ccc(NC(=O)CSc3ccccc3)cc2)n1`, the entry is “inactive”.
As for `CCOc1ccc(CCNC(=O)c2ccccn2)cc1OCC`, the entry is “inactive”.
Next, `CC(C)(C)OC(=O)NCCOCCOCCOc1ccc(-n2ncc3c2CCCC3NC(=O)c2ccccn2)cc1` (centres undefined): 9.3 nM (active); `CC(C)(C)OC(=O)NCCOCCOCCOCCn1ncc2c1CCCC2NC(=O)c1ccccn1` (centres undefined): “inactive”; `CCOc1ccc(CCN(C)C(=O)c2cc3sccc3n2Cc2ccccc2)cc1OCC`: 469 nM (active).
